{"source": "paper PMC13494018", "binders": {"B1": {"name": "design_622_fcc41892-afde-4fb9-b6e8-b664fffd6a75_2129_dldesign_0_cycle1_af2pred (protein)", "chain": "AAAEAAARAALLAEGLALAHQAATFAAMAEYSPGVAPLAERARARLEAVTAAATPEVAAEIRAAYEASLARVRAALA"}, "B2": {"name": "design_622_fcc41892-afde-4fb9-b6e8-b664fffd6a75_1948_dldesign_0_cycle1_af2pred (protein)", "chain": "SEEALLLANQGVALASQGLIAGDDAKVKEGIKKIEEAKKLASPELAKTFDKLKATVEAMAAGTAAARAAAAAAA"}, "B3": {"name": "design_622_fcc41892-afde-4fb9-b6e8-b664fffd6a75_2349_dldesign_0_cycle1_af2pred (protein)", "chain": "LTEELARETARGQRYAAELIALDPAAQELLEQVRRLSAAALQALLAGDEELAKKLAEEVKRLAEEIKARAEALK"}, "B4": {"name": "design_622_fcc41892-afde-4fb9-b6e8-b664fffd6a75_1878_dldesign_0_cycle1_af2pred (protein)", "chain": "GRQQELNQALGLTLEAAKKASELNKEVLPLVNEAASLIAKAYLTGDKELLKKAIEKLKKAAELASEEVKVLLKKAAEHAKKAIEL"}, "B5": {"name": "design_623_6e2e8b1f-5d9a-4413-9869-27a184816b12_67_dldesign_0_cycle1_af2pred (protein)", "chain": "SREEELERVEEAIATARDVLAGAELTAAQVSPELAAAALRSAARTAVVLFEGEARRAEDEEARERLRKAAEEARKVAA"}, "B6": {"name": "design_622_fcc41892-afde-4fb9-b6e8-b664fffd6a75_1677_dldesign_0_cycle1_af2pred (protein)", "chain": "MEELEELKERSEEVKKRAEEAKKKGEELKKKSPKTAVAGNAVIALAKSAKELAEDPEKVEQAEKVLEIAEAIIKAA"}, "B7": {"name": "design_622_fcc41892-afde-4fb9-b6e8-b664fffd6a75_1795_dldesign_0_cycle1_af2pred (protein)", "chain": "ANAQLAKGYLTAGQVYLQSPDAAYQEQAATAAQAAAAYAEADPAMADLAKQAKALEAEAKAKAAAAKAAA"}, "B8": {"name": "design_622_fcc41892-afde-4fb9-b6e8-b664fffd6a75_2191_dldesign_0_cycle1_af2pred (protein)", "chain": "MKEEVEKLKKEAEKLVKEAKAAAEAGDSGKAVSLASEAFKVARELEKLPESKELGKELKAKAHEVLTLAAK"}, "B9": {"name": "design_622_fcc41892-afde-4fb9-b6e8-b664fffd6a75_1477_dldesign_0_cycle1_af2pred (protein)", "chain": "GEAVQTAVDALKLLSEERRRAAALVAADPENAEARAILERLEESFRAVARAAANPATAQEVGEAGIAEAERARERLAALA"}, "B10": {"name": "design_623_6e2e8b1f-5d9a-4413-9869-27a184816b12_221_dldesign_0_cycle1_af2pred (protein)", "chain": "EEEEKRAAAKEAAALLEAAADDPATRGELVLQAIALLTRYPELAPYASAATRALALAAQEGVAAGAAALREVAAGVKALAE"}, "B11": {"name": "design_622_fcc41892-afde-4fb9-b6e8-b664fffd6a75_2288_dldesign_0_cycle1_af2pred (protein)", "chain": "SAEEEVLAKVKELRDKVEAAAADPAKAAEGAALAQEALAFLEENLPVIRAGGQELKDAVHALLRAIARHNAVYN"}, "B12": {"name": "design_622_fcc41892-afde-4fb9-b6e8-b664fffd6a75_2361_dldesign_0_cycle1_af2pred (protein)", "chain": "EQEKKAKELLKKVKELAKKAEETIKAGIAAGLPKEEIVGKGGELVVEAAKKAAELARVGTPEQAAEARKIVAAAIKYLLKVAAA"}, "B13": {"name": "design_622_fcc41892-afde-4fb9-b6e8-b664fffd6a75_1610_dldesign_0_cycle1_af2pred (protein)", "chain": "DDAAKLASLREFLAQLVEIAKAGNAEQARVMARNARAAARSVAAAVASAAEALALGAEAEAEILAIAQEKAAAA"}, "B14": {"name": "design_622_fcc41892-afde-4fb9-b6e8-b664fffd6a75_2371_dldesign_0_cycle1_af2pred (protein)", "chain": "SAAAAESNQELAKQLKAIAQANAKAGDAEAVERVARSAAAAAKAVSEHPEAQKALTEAAKEAQKLAQQVKAA"}, "B15": {"name": "design_622_fcc41892-afde-4fb9-b6e8-b664fffd6a75_2272_dldesign_0_cycle1_af2pred (protein)", "chain": "DEAKKQLEIATKMAEYALKQAEAALKDGRTAGTVVPAQVKTLKLLAESAEATGLEEAKKKAEEFKKKAKELEKAAEKAK"}, "B16": {"name": "design_623_6e2e8b1f-5d9a-4413-9869-27a184816b12_254_dldesign_0_cycle1_af2pred (protein)", "chain": "DDLTQAQIALAAAQALIKNAKAVLEDKSASEETLKSAAEAMEVAIQLAKQAEKLAKKADPELAKKAKEVKKEAEKVKKELEKKI"}, "B17": {"name": "design_622_fcc41892-afde-4fb9-b6e8-b664fffd6a75_1801_dldesign_0_cycle1_af2pred (protein)", "chain": "QALLEAASAIVEAAELAAKEVGPAAANALLTEAGKLLATGEAGLKAAVAEIDKVAKQASPEVAKKLLELRDKAAA"}, "B18": {"name": "design_622_fcc41892-afde-4fb9-b6e8-b664fffd6a75_2329_dldesign_0_cycle1_af2pred (protein)", "chain": "AALREEAKKRVDAAVAAADAAAAADPLAGAIAYGELAVETARLAAELARADPAAGAEMRAKLVDISQKAIALALAAG"}, "B19": {"name": "design_622_fcc41892-afde-4fb9-b6e8-b664fffd6a75_1873_dldesign_0_cycle1_af2pred (protein)", "chain": "NALVQAGKIAAQAAVSLAKNAIAHADEMSPEGLQGAIDVATALIEYAEKAAKEDPEVAKLVEEAKKLVAEAKAVLAAR"}, "B20": {"name": "design_622_fcc41892-afde-4fb9-b6e8-b664fffd6a75_1828_dldesign_0_cycle1_af2pred (protein)", "chain": "EAAAREAAARRLAAALEAAEAAAAGPLGPRVAVAAAEVALEVLAAHPRLSPEAVRAAHRLLVLGGRAAGILAA"}}, "target": "CD276, Q5ZPR3", "sequence (Q5ZPR3 whole entry)": "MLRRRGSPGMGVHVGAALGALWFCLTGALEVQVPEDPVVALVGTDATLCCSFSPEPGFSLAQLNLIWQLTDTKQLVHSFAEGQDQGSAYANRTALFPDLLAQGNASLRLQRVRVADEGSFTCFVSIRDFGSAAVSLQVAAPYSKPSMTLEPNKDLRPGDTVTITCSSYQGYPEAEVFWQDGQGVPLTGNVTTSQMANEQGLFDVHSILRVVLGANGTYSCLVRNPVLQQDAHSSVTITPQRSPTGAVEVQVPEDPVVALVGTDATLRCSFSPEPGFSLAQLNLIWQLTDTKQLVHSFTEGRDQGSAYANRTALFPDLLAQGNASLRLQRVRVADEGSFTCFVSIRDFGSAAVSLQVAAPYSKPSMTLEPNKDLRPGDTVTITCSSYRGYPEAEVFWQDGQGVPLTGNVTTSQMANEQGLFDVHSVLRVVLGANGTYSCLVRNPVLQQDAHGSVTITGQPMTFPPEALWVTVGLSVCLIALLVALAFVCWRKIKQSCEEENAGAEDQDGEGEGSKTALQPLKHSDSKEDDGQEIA", "note": "A number with no mark means an inactive call. The rule behind the calls is not given here.", "data": [{"binder": "B1", "values": [{"measurement": "binding in a display sort", "result": "not found"}]}, {"binder": "B2", "values": [{"measurement": "binding in a display sort", "result": "not found"}]}, {"binder": "B3", "values": [{"measurement": "binding in a display sort", "result": "not found"}]}, {"binder": "B4", "values": [{"measurement": "binding in a display sort", "result": "not found"}]}, {"binder": "B5", "values": [{"measurement": "binding in a display sort", "result": "not found"}]}, {"binder": "B6", "values": [{"measurement": "binding in a display sort", "result": "not found"}]}, {"binder": "B7", "values": [{"measurement": "binding in a display sort", "result": "not found"}]}, {"binder": "B8", "values": [{"measurement": "binding in a display sort", "result": "not found"}]}, {"binder": "B9", "values": [{"measurement": "binding in a display sort", "result": "not found"}]}, {"binder": "B10", "values": [{"measurement": "binding in a display sort", "result": "not found"}]}, {"binder": "B11", "values": [{"measurement": "binding in a display sort", "result": "not found"}]}, {"binder": "B12", "values": [{"measurement": "binding in a display sort", "result": "not found"}]}, {"binder": "B13", "values": [{"measurement": "binding in a display sort", "result": "not found"}]}, {"binder": "B14", "values": [{"measurement": "binding in a display sort", "result": "not found"}]}, {"binder": "B15", "values": [{"measurement": "binding in a display sort", "result": "not found"}]}, {"binder": "B16", "values": [{"measurement": "binding in a display sort", "result": "not found"}]}, {"binder": "B17", "values": [{"measurement": "binding in a display sort", "result": "not found"}]}, {"binder": "B18", "values": [{"measurement": "binding in a display sort", "result": "not found"}]}, {"binder": "B19", "values": [{"measurement": "binding in a display sort", "result": "not found"}]}, {"binder": "B20", "values": [{"measurement": "binding in a display sort", "result": "not found"}]}]}
